Hits are enriched below; roughly 3.2% of the tested compounds scored in any of these assays.
APOBEC3G inh: APOBEC3G DNA deaminase inhibitors, primary screen, biochemical, fluorescence, single-stranded DNA substrate, uHTS; AID 493012, 2011; inhibition, % at 20 µM; actives 0.28% (n = 330,000); DNA dC->dU-editing enzyme APOBEC-3G (Homo sapiens), Q9HC16; recombinant A3G, ssDNA deamination FAM/TAMRA fluorescence;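 active = inhibition of at least 40% at 20 µM, with no more than 30% in the related APOBEC3A deaminase screen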;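 note: plate controls were DMSO wells with A3G for no effect and wells lacking A3G enzyme for full effect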
Target sequence (Q9HC16 whole entry, looked up): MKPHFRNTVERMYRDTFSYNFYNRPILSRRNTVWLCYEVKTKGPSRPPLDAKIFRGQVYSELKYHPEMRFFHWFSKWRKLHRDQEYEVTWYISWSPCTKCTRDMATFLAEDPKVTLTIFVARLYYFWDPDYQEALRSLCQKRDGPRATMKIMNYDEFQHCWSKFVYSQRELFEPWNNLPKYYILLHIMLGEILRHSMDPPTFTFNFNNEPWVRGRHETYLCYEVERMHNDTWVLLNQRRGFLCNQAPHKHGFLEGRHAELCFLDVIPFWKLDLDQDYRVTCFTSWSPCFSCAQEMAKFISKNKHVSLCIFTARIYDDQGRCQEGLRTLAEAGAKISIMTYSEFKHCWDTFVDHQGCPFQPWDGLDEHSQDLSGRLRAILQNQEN
AHR act: AHR activators, primary screen, cell-based, luminescence, luciferase reporter, human. Aryl hydrocarbon receptor (Homo sapiens), P35869. AHR-responsive luciferase reporter cells. activation, % at 5 µM. actives 2.5% (n = 320,000). AID 2796, 2010; in the data active = activation above about 47%;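 note: 0% = vehicle wells and 100% = reference agonist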
APOBEC3A inh: APOBEC3A ssDNA deaminase inhibitors, primary screen, selectivity assay for APOBEC3G inhibitor project, biochemical, FAM/TAMRA oligo cleavage fluorescence; DNA dC->dU-editing enzyme APOBEC-3A (Homo sapiens), P31941; recombinant A3A, FAM/TAMRA ssDNA deamination fluorescence; inhibition, % at 20 µM; actives 0.41% (n = 330,000);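 active = at least 40% inhibition at 20 µM here, with at most 30% in a related deaminase screen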;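 note: plate controls were A3A with DMSO for no effect and wells lacking A3A enzyme for full effect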
Target sequence (P31941 whole entry, looked up): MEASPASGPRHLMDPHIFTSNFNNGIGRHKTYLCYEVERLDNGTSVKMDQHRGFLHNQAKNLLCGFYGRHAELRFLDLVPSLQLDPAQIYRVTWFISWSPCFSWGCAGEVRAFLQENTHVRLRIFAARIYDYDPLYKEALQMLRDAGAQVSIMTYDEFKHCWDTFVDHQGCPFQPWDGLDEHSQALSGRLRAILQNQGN
NTR1 ag: agonists of human NTR1, primary screen, imaging, U2OS cells, beta-arrestin-GFP, high content | NTR1-U2OS beta-arrestin-GFP spot imaging, agonist mode | Neurotensin receptor type 1 (Homo sapiens), P30989 | AID 493036, 2011 | actives 0.17% (n = 330,000) | activation, % at 20 µM;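 active = activation at or above 40% of the spot to cytoplasm intensity ratio, with at least 20 cells analyzed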;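 note: 0% = DMSO without peptide and 100% = 100 nM NTR1 peptide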
The depositor's hits bear a star.

Results for NC(=O)C(=O)NCCCN1CCOCC1 ?
APOBEC3G inh: -7.0; AHR act: -0.2; APOBEC3A inh: -1.3; NTR1 ag: 1.1

Results for O=C(Nc1ccc(Br)cc1)c1cccnc1N1CCCCC1 ?
APOBEC3G inh: 0.2; AHR act: 50.1*; APOBEC3A inh: 2.1; NTR1 ag: 3.6

What do the screens show for `Cc1cccc2c(N=O)c(O)n(CCc3ccccc3)c12`?
APOBEC3G inh: -4.3; AHR act: 67.2*; APOBEC3A inh: 0.6; NTR1 ag: 5.3

Results for Cc1nc2c(-c3ccc(F)cc3)c(C)nn2c(C)c1CCC(=O)Nc1ccccc1F ?
APOBEC3G inh: -1.2; AHR act: -2.6; APOBEC3A inh: 6.3; NTR1 ag: 10.1

Results for CC[C@](C)(O)c1cc2ccccc2c(=O)o1 ?
APOBEC3G inh: -2.2; AHR act: 2.3; APOBEC3A inh: -0.6; NTR1 ag: -3.6

Results for Cc1ccc(Nc2nc(Nc3ccc(C)cc3)nc(SC3=NCCS3)n2)cc1 ?
APOBEC3G inh: -2.1; AHR act: 59.6*; APOBEC3A inh: 10.5; NTR1 ag: 6.8

How did CCC(c1nnnn1Cc1ccc(OC)cc1)N(CCCO)Cc1cc2cc3c(cc2[nH]c1=O)OCO3 (configuration not stated) do in these assays?
APOBEC3G inh: 1.3; AHR act: 26.6; APOBEC3A inh: 36.0; NTR1 ag: 0.5

Results for Cc1sc(NC(=O)C2=COCCO2)nc1-c1ccc(F)cc1 ?
APOBEC3G inh: 3.7; AHR act: 51.8*; APOBEC3A inh: -2.4; NTR1 ag: -0.7

Results for COCCCN(CCNC(=O)c1ccc(NC2=NC3CS(=O)(=O)CC3S2)cc1)Cc1ccco1 (configuration not stated) ?
APOBEC3G inh: -7.6; AHR act: -2.6; APOBEC3A inh: -3.6; NTR1 ag: -1.7

What do the screens show for `Nc1cc(Cl)nc(N/N=C/c2ccccc2[N+](=O)[O-])n1`?
APOBEC3G inh: -4.4; AHR act: 52.0*; APOBEC3A inh: 0.0; NTR1 ag: -2.1

How did Cc1c(CN(C)C)c2c(n1C)C(=O)c1ccc(Br)cc1-2 do in these assays?
APOBEC3G inh: 2.4; AHR act: 70.8*; APOBEC3A inh: 3.2; NTR1 ag: -1.2

What do the screens show for `CCN1CCN(C(=O)c2ccc(N3CC4CC(C3)c3cccc(=O)n3C4)c([N+](=O)[O-])c2)CC1` (configuration not stated)?
APOBEC3G inh: 14.4; AHR act: -0.5; APOBEC3A inh: 1.1; NTR1 ag: -1.1

What do the screens show for `Cc1ccc(-c2nc3cc(N)ccc3o2)cc1Br`?
APOBEC3G inh: -2.9; AHR act: 21.8; APOBEC3A inh: -4.9; NTR1 ag: 1.7

How did Cc1cc2cc(CNC(=S)NC3CCCCC3)ccc2[nH]1 do in these assays?
APOBEC3G inh: -9.8; AHR act: 7.5; APOBEC3A inh: -1.9; NTR1 ag: -0.1

What do the screens show for `Cc1sc2ncnc(N3CCC(C(=O)NNC(=O)COc4cccc(C(F)(F)F)c4)CC3)c2c1C`?
APOBEC3G inh: -6.3; AHR act: 3.5; APOBEC3A inh: -2.9; NTR1 ag: 10.9

Results for O=C(CCS(=O)(=O)c1ccccc1)Nc1nc2c(s1)COc1ccccc1-2 ?
APOBEC3G inh: -7.9; AHR act: 62.7*; APOBEC3A inh: -6.2; NTR1 ag: 0.0

What do the screens show for `COc1ccc2nc(SCC(=O)NC3CCCC3)c(C)cc2c1`?
APOBEC3G inh: -1.4; AHR act: 3.9; APOBEC3A inh: -2.2; NTR1 ag: 1.1

Results for COc1ccc2ccccc2c1/C=N/NC(=O)c1cccc([N+](=O)[O-])c1 ?
APOBEC3G inh: -2.1; AHR act: 4.0; APOBEC3A inh: 2.3; NTR1 ag: 9.0

Results for Cc1ccn2cc(-c3ccc(Br)cc3)nc2c1 ?
APOBEC3G inh: -7.7; AHR act: 74.1*; APOBEC3A inh: -4.8; NTR1 ag: 2.3

How did CCn1c2ccccc2c2cc(NC(=O)CSc3nnc(-c4cccc(OC)c4)n3N)ccc21 do in these assays?
APOBEC3G inh: 2.8; AHR act: 63.9*; APOBEC3A inh: 2.4; NTR1 ag: 11.6

How did O=C(CNC(=O)c1ccccn1)N/N=C/c1ccc2c(c1)OCO2 do in these assays?
APOBEC3G inh: -3.6; AHR act: 67.7*; APOBEC3A inh: -2.3; NTR1 ag: 0.7

How did Cc1ccccc1C(=O)NCC(=O)OC(C)C(=O)NCc1ccco1 (configuration not stated) do in these assays?
APOBEC3G inh: -10.2; AHR act: -0.3; APOBEC3A inh: -0.1; NTR1 ag: 1.6

What do the screens show for `O=C1Nc2ccc(C(F)(F)F)cc2N2CCCC12` (configuration not stated)?
APOBEC3G inh: -7.5; AHR act: 8.5; APOBEC3A inh: -1.5; NTR1 ag: 1.6

How did Cc1cc(C(C)C)n2c(nc3ccccc32)c1C#N do in these assays?
APOBEC3G inh: -9.4; AHR act: 32.5; APOBEC3A inh: -2.1; NTR1 ag: 1.6

How did COc1ccc(OC)c(Nc2ncnc3ccc(Br)cc23)c1 do in these assays?
APOBEC3G inh: -4.5; AHR act: 25.2; APOBEC3A inh: 3.6; NTR1 ag: 0.4

Results for COc1ccccc1CN1CC(C(=O)NCc2nccn2C)CCC1=O (configuration not stated) ?
APOBEC3G inh: -4.0; AHR act: 0.1; APOBEC3A inh: -3.9; NTR1 ag: -0.5

Results for O=C(CNC(=O)c1ccccc1)OC(C(=O)Nc1cc(C(F)(F)F)ccc1Cl)c1ccccc1 (configuration not stated) ?
APOBEC3G inh: -3.6; AHR act: -1.2; APOBEC3A inh: -2.6; NTR1 ag: 6.1

What do the screens show for `CCCCn1c(=N)n(CC(=O)c2ccc(Br)s2)c2ccccc21`?
APOBEC3G inh: 3.3; AHR act: 52.2*; APOBEC3A inh: 11.2; NTR1 ag: 4.2

Results for CN(C)c1ccc(C(C[N+](=O)[O-])c2c(N)n(C)c(=O)n(C)c2=O)c(F)c1C#N (configuration not stated) ?
APOBEC3G inh: -7.6; AHR act: 62.6*; APOBEC3A inh: -1.1; NTR1 ag: 7.3

What do the screens show for `COc1cc2ccccc2cc1C(=O)NCc1ccncc1`?
APOBEC3G inh: 3.5; AHR act: 49.9*; APOBEC3A inh: -1.1; NTR1 ag: 2.7

How did COc1ccc(/C=C/C(=O)NC(=S)NNC(=O)Cc2cccs2)cc1 do in these assays?
APOBEC3G inh: -1.7; AHR act: 6.0; APOBEC3A inh: -3.9; NTR1 ag: -0.8

Results for CN(CC(=O)Nc1ccc(Cl)c(Cl)c1)C(=O)c1cccc2cccnc12 ?
APOBEC3G inh: -9.9; AHR act: 8.8; APOBEC3A inh: -5.1; NTR1 ag: 4.3

What do the screens show for `CC(=O)Nc1nc(C)c(-c2csc(Nc3ccc(O)cc3)n2)s1`?
APOBEC3G inh: 0.1; AHR act: 48.9*; APOBEC3A inh: -1.4; NTR1 ag: 7.2

Compound activity (PubChem BioAssay)
